Active and inactive are the calls of the source.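 How the source made its calls: active means inhibition of at least 50% at 50 µM, meaning an activity change of -50% or lower; inconclusive means inhibition above 30% but under 50% at 50 µM; inactive means inhibition of 30% or less at 50 µM.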

The nature of the assay: qHTS Assay for Iinhibitors of HIV-1 Budding by Blocking the Interaction of PTAP/TSG101: Hit Validation in Viral Budding Asaay. The settings on record: HeLa pNL4-3 HIV-1 budding, supernatant RT activity, 18 h; at 50 µM (top of the series). The source says: Stages of the HIV-1 replication cycle, specifically virus assembly and release, provide underexploited targets for the development of novel antiviral inhibitors. The late stages of HIV-1 replication are mediated by the Gag precursor protein, Pr55Gag. Expression of Pr55Gag is both necessary and sufficient for the production of virus-like particles from Gag-expressing cells. The Gag protein hijacks key host proteins involved in endocytic machinery of the host cell to promote endosomal processing and viral budding. The budding process requires a direct interaction between a […] (PTAP) motif in the p6 domain of Gag and the cellular endosomal sorting protein known as Tsg101. In this way, the Gag PTAP motif promotes the host cells to recruit viral particles to the plasma membrane where the new viral particles are released, effectively turning the host cells into viral factories. A fluorescence anisotropy assay has been developed to quantitatively measure the PTAP-Tsg101 interaction which can be used to screen for inhibitors of this interaction. In this hit validation assay the readout is the release of reverse transcriptase (RT) activity into the medium of HeLa cells transfected with the full-length HIV-1 molecular clone pNL4-3. RT release from virus-producing cells occurs upon budding of virus from the cell surface. Small molecules that block the PTAP/Tsg101 interaction will reduce RT release. HeLa cells will also be transfected with a luciferase expression vector; compounds that are cytotoxic will reduce luciferase expression. NIH Molecular Libraries Probe Production Network [MLPCN] NIH Chemical Genomics Center [NCGC] MLPCN Grant: 1 R03 MH087464-01A1 PI Name: Dr. Eric Freed, NCI
Virus producing cells were treated with 12.5, 25 & 50 uM of each compound and 18 hr after treatment virus supernatant was collected from the cells. Reverse transcriptase (RT) activity in the virus supernatant is then measured.
Regarding `COc1cccc(C(=O)c2sc3nc(-c4ccccc4)cc(C(F)(F)F)c3c2N)c1`, the activity change, negative = inhibition was -91.8% (active). On to `O/C=c1\ccc2cccc3nc(C(F)(F)F)nc1c23`, for which the activity change, negative = inhibition is -89.5% (active). On to `COc1cccc2c1C(=O)c1c(O)c3c(c(O)c1C2=O)CC(O)(C(=O)CO)CC3OC1CC(N(C)C)C(O)C(C)O1` (centres undefined), for which the activity change, negative = inhibition was -84% (active).

As to `CN1CCc2c(sc(NC(=O)CSc3ccc(F)cc3)c2-c2nc3ccccc3s2)C1`, the activity change, negative = inhibition was -59.8% (active).
